The text below walks through data of PubChem BioAssay (NCI).

The structures appear in SMILES notation. Where “and” joins values, the source holds several entries; their conditions need not be identical. Equal values may be shown once. About 83,000 compounds went through this panel and 20% of them were active in at least one assay; those are over-represented in the sample as a whole.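 Single-concentration screen, 48 h exposure, 96-well plates. Endpoint: percent growth. Below 10 = active.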 Calls of active or inactive are those of the source.

For this experiment, the system named is MDA-MB-468 breast. Briefly: NCI-60 one-dose screen, 48 h (100 = growth as untreated, 0 = no growth, -100 = all killed). To be noted: 10 µM unless noted.
As to `CC1(C)CC(=O)C2=C(C1)N(c1ccc(OC(F)(F)F)cc1)C(N)=C(C#N)C2c1ccc(Br)cc1F` (stereo not drawn), the growth is 55.7% (inactive).
With `CCOc1nc(-c2ccccc2)cc2c(O)c(C(=O)NC(C)C)[nH]c(=O)c12` the figure was 101% (inactive); with `O=[N+]([O-])c1ccc(N/N=C(\C(=N/Nc2ccc([N+](=O)[O-])cc2[N+](=O)[O-])c2ccccc2)c2ccccc2)c([N+](=O)[O-])c1`, 86.4% (inactive); with `CCCOc1cc2ccccc2cc1C(=O)Nc1nc(N)c2c(ccc3nccc32)[nH]1`, -64.7% (active).
With `O=C1C=C[C@]2(C[C@@H](c3cccc(C(F)(F)F)c3)O[C@@H](c3cccc(C(F)(F)F)c3)O2)O1` the figure was -48.8% (active); with `CN(C)c1ccc(Cc2cc(-c3ccccc3)nn(C/C(=N/O)c3ccccc3)c2=O)cc1`, 57.1% (inactive).
As for `COC(=O)c1ccc(Cn2ccc(=O)[nH]c2=O)cc1`, the growth was 104% (inactive).
For the compound `CNC(=O)c1cc(Oc2ccc(NC(=O)Nc3ccc(Cl)c(C(F)(F)F)c3)cc2)ccn1`, the growth is -12.8% (active) and 20.5% (inactive).
In the case of `CC1CCCC(=O)O1` (stereo not drawn), the growth was 97.4% (inactive) and 97.3% (inactive).
Take `CCOC(=N)CC(=O)Nc1cccc(C)c1Cl`: the growth was 90.8% (inactive).
Take `COc1cnc2c(c1)C(=O)c1c-2n(CCCN2CCC(O)CC2)c(=O)c2cc(Cl)ccc12`: the growth was 38.5% (inactive).
To `O=C(c1ccc(F)c(Cl)c1)N1c2ccccc2Sc2ccccc21` belongs 63.1% (inactive); to `[2H]C([2H])([2H])Oc1ccc(/C=C/C(=O)/C=C(O)/C=C/c2ccc(OC([2H])([2H])[2H])c(OC([2H])([2H])[2H])c2)cc1OC([2H])([2H])[2H]`, 1.44% (active).
